How the values were obtained:
Assay in all cases: PBM binding z-score (relative to random genomic background probes); higher = stronger binding; sequences stand for … in GC…GCGATTGACAGCGTAGAATGAAGG
[1] = system: FXR:RXRa (NR concentration 270 nM, RXRa partner concentration 90 nM)
Outline: (§1)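 Random background probes are the reference for binding z-scores. These scores derive from regression-normalized fluorescence on custom Agilent 4×180K protein-binding microarrays incubated 1 h with ligand-free nuclear receptor dimers. Binding was detected with antibodies against each partner (one per run).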

[2] = system: LXRa:RXRa (NR concentration 270 nM, RXRa partner concentration 90 nM)
Outline: as §1

[3] = system: LXRa homodimer (NR concentration 270 nM)
Outline: as §1

[4] = system: LXRb:RXRa (NR concentration 270 nM, RXRa partner concentration 90 nM)
Outline: as §1

[5] = system: LXRb homodimer (NR concentration 270 nM)
Outline: as §1

[6] = system: PPARa:RXRa (NR concentration 270 nM, RXRa partner concentration 90 nM)
Outline: as §1

[7] = system: PPARg:RXRa (NR concentration 180 nM, RXRa partner concentration 90 nM)
Outline: as §1

[8] = system: PPARg:RXRa 270nM:90nM, anti-RXR (NR concentration 270 nM, RXRa partner concentration 90 nM)
Outline: as §1

[9] = system: PPARg:RXRa 30nM:10nM, anti-RXR (NR concentration 30 nM, RXRa partner concentration 10 nM)
Outline: as §1

[10] = system: PPARg:RXRa 90nM:30nM, anti-RXR (NR concentration 90 nM, RXRa partner concentration 30 nM)
Outline: as §1

[11] = system: PPARg:RXRa DBDmut IVT, anti-RXR (DBD mutation: RXRa K156A/R161A, NR concentration 270 nM, RXRa partner concentration 90 nM)
Outline: as §1

[12] = system: PPARg:RXRa IVT, anti-PPARg (NR concentration 270 nM, RXRa partner concentration 90 nM)
Outline: as §1

[13] = system: PPARg DBDmut:RXRa IVT, anti-PPARg (DBD mutation: PPARg1 K132A/R137A, NR concentration 270 nM, RXRa partner concentration 90 nM)
Outline: as §1

[14] = system: PPARg DBDmut IVT, anti-PPARg (DBD mutation: PPARg1 K132A/R137A, NR concentration 270 nM)
Outline: as §1

[15] = system: PPARg homodimer (NR concentration 180 nM)
Outline: as §1

[16] = system: PXR:RXRa (NR concentration 270 nM, RXRa partner concentration 90 nM)
Outline: as §1

[17] = system: PXR homodimer (NR concentration 270 nM)
Outline: as §1

[18] = system: RARa:RXR (NR concentration 270 nM, RXRa partner concentration 90 nM)
Outline: as §1

[19] = system: RARa homodimer (NR concentration 270 nM)
Outline: as §1

[20] = system: RARb:RXRa (NR concentration 270 nM, RXRa partner concentration 90 nM)
Outline: as §1

Sequence | PBM binding z-score [1] | PBM binding z-score [2] | PBM binding z-score [3] | PBM binding z-score [4] | PBM binding z-score [5] | PBM binding z-score [6] | PBM binding z-score [7] | PBM binding z-score [8] | PBM binding z-score [9] | PBM binding z-score [10] | PBM binding z-score [11] | PBM binding z-score [12] | PBM binding z-score [13] | PBM binding z-score [14] | PBM binding z-score [15] | PBM binding z-score [16] | PBM binding z-score [17] | PBM binding z-score [18] | PBM binding z-score [19] | PBM binding z-score [20]
CGTCCAAGGTCAGAGAGGTCAGTTAATGCCGAGT | 6.19 | 5.39 | 3.93 | 4.99 | 0.784 | 4.72 | 3.34 | 4.09 | 0.894 | 2.9 | 3.01 | 3.3 | 0.545 | 0.19 | 6.18 | 6.24 | 12.6 | 5.94 | 3.51 | 5.22
CCTACTGTGCCAAAGGTCATTGATTCCAATGCTC | 5.48 | 5.82 | 5.32 | 5.34 | 2.14 | 6.17 | 11.4 | 9.67 | 9.47 | 10.3 | 5.24 | 5.97 | 0.578 | 0.496 | 4.4 | 5.42 | 2.77 | 5.77 | 2.56 | 4.63
CAAACTAGGTCATGGTCAAAGTCGGTTTGTGCCA | 3.73 | 2.64 | 0.245 | 1.94 | 0.0742 | 4.74 | 8.15 | 6.86 | 4.7 | 6.63 | 8.43 | 8.57 | 2.9 | 1.82 | 2.21 | 1.75 | -0.231 | 2.44 | 0.58 | 4.01
GATACAGGGTCAAGGCCAGAGTCCGCGTATTGAT | 6.15 | 4.03 | -0.217 | 3.58 | 0.0048 | 5.35 | 5.26 | 5.31 | 1.52 | 3.89 | 2.59 | 3.9 | -0.201 | -0.204 | 1.62 | 3.79 | 0.344 | 4.03 | 0.185 | 4.39
TCTATTAGTTGATTAGGGCAACGGAAACAGCGGA | 0.551 | 0.44 | 0.103 | 0.473 | 0.812 | 0.801 | 0.284 | 1.99 | 3.35 | 3 | 2.04 | 1.27 | 0.436 | 0.954 | 0.288 | 0.192 | 0.475 | 0.276 | 0.743 | 0.963
AGAATGAGGTTACTAAGATCAGGGAATTGCGGTC | 1.46 | 1.24 | -0.205 | 0.978 | -0.137 | 2.62 | 2.35 | 2.48 | 0.629 | 1.7 | 4.08 | 3.37 | 0.676 | 0.112 | 0.638 | 0.828 | 0.241 | 1.37 | -0.455 | 1.74
CGTCCAAGGTCAATGGTCAGTGAAGAGATGACGG | 6.47 | 4.43 | 0.613 | 3.19 | 0.452 | 4.93 | 4.14 | 4.38 | 1.83 | 3.55 | 3.08 | 3.44 | 1.01 | -0.0239 | 2.84 | 3.33 | 1.16 | 3.98 | 0.654 | 5.08
ATATGTAGGTTATCGGGTCATTCCGTTTGCGCAT | 3.08 | 3.17 | 1.85 | 3.11 | 0.638 | 4.81 | 6.78 | 5.92 | 3.37 | 5.6 | 7.56 | 7.62 | 4.25 | 2.25 | 2.58 | 3.12 | 1.27 | 3.83 | 0.962 | 2.65
ATCGAAAGATCGAGGTGAGTATAGAGAAAGGGAA | 0.0424 | 0.111 | -0.321 | -0.262 | -0.23 | 0.469 | 0.553 | 0.362 | 0.533 | 0.418 | -0.0862 | 1.27 | 0.466 | 0.643 | -0.144 | -0.176 | -0.105 | 0.139 | -0.0593 | 0.194
AGTCAAAGTTCAGGACGAGGTAACTTAAAGCACG | 4.45 | 3.83 | 1.38 | 2.1 | 0.364 | 3.59 | 4.72 | 4.85 | 2.02 | 3.7 | -0.0506 | 2.05 | 0.457 | 0.0759 | 1.75 | 3.24 | 1.4 | 2.84 | 1.02 | 4.25
ACTATTAGTTAAGACGAGGGCAACCGATAGGTTG | 0.44 | 0.122 | 0.165 | 0.211 | 0.232 | 0.271 | 0.646 | -0.109 | -0.17 | -0.186 | -0.356 | 0.422 | 0.81 | 0.924 | 0.44 | 0.642 | 0.645 | 0.641 | 1.02 | 0.967
GCTTGTAGATCAAGGTTAAGAAGGACTAAGCTAA | 0.204 | 0.416 | -0.49 | 0.546 | -1.11 | 1.38 | 0.945 | 2.08 | 0.323 | 1.79 | 1.59 | 0.939 | -0.676 | 0.139 | -0.16 | 0.306 | -0.0751 | 0.701 | -0.375 | 0.923
TCATATAGGTAATACAGGAGAAAGTCGGCATCTA | 0.853 | 1.01 | 0.161 | 0.676 | 0.172 | 1.07 | 1.23 | 2.37 | 3.96 | 2.81 | 4.09 | 2.1 | 1.79 | 0.92 | 0.788 | 0.627 | 0.0379 | 0.706 | 1.13 | 0.369
TCATATAGGAAATACAGGTGAAAGTCGGCATCTA | 1.36 | 1.32 | 0.335 | 1.27 | 0.00276 | 1.6 | 1.1 | 2.77 | 4.7 | 3.66 | 3.01 | 1.27 | 1.58 | 0.426 | 1.31 | 0.596 | 0.578 | 0.964 | 1.97 | 0.372
